Bioassay records from PubChem.
This is a sample that favours compounds with a hit; in the whole collection about 2.4% have one here.
D2 PAM-1 = positive allosteric modulators of human D2 dopamine receptor. DiscoveRx D2 beta-arrestin cells, luminescence, 90 min; 100% = 57 uM dopamine signal. potentiation, % (concentration not given with the values). hit rate 0.23% among 360,000. AID 624464; in the data active = potentiation above about 50%; inconclusive = mostly about 30% to 49%
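PathHunter D2 cells, attached overnight at 37 deg C, received compound in DMSO plus dopamine at EC20 (50 nM final) for 90 min at 37 deg C. Beta-arrestin recruitment was read as luminescence after 1 h with detection reagent at ambient temperature.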
D2 PAM-2 = positively modulates the human D2 dopamine receptor allosterically; P14416; HEK293 T-REx D2, calcium flux, EC20 dopamine potentiation; potentiation, % at 10 µM; hit rate 0.34% among 340,000; AID 485347;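 active = potentiation over 3 SD above the plate norm, cut at about 30% in these data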
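Calcium flux readout, no-wash dye, 1 read/s. Inducible HEK293 Trex D2 line, overnight 30 C. Compound alone 180 s (agonist flags), then EC20 dopamine, another 180 s to score potentiation.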
D2 ag-1 = agonists of human D2 dopamine receptor; hit rate 0.53% among 340,000; HEK293 T-REx D2 cells, calcium flux agonist mode; P14416; activation, % at 2 µM;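 active = activation over 3 SD above normal in the single-dose calcium agonist read, cut at about 30% in these data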
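Agonism scored from kinetic calcium signal (1 read/sec, 180 s) following compound pin transfer, after a 10 s baseline. Cells: HEK293 Trex line expressing inducible D2 receptor coupled to calcium, dye-loaded after overnight culture at 30 C.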
D2 antag = antagonizes the human D2 dopamine receptor; HEK293 TREx D2 cells, calcium flux, dopamine EC80; P14416; inhibition, % at 10 µM; hit rate 2% among 340,000; in the data active = inhibition above about 30%; inactive = below that, where a call was filed
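Compounds are added to dye-loaded, induced HEK293 T-REx cells coupled to calcium release via D2; after a 3 min kinetic read an EC80 dopamine stimulus is given and fluorescence is recorded for 3 more min.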
D2 ag-2 = activates the human D2 dopamine receptor; AID 624465; hit rate 0.084% among 360,000; DiscoveRx PathHunter D2 beta-arrestin, luminescence, 90 min; 100% = 57 uM dopamine signal; activation, % (concentration not given with the values); in the data active = activation above about 40%; inconclusive = between about 15% and that limit
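DiscoveRx PathHunter D2 beta-arrestin cells (2,100/well) attached overnight, then compound-stimulated 90 min at 37 C in HBSS/10 mM HEPES/0.1% Tween-20 buffer; beta-galactosidase complementation read by luminescence after 1 h at ambient temperature. Dopamine 57 uM final (EC100) as control.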
D3 ag = D3 receptor agonism confirmed, beta-arrestin readout. shares compounds with D2 ag-1. DiscoveRx D3 beta-arrestin cells, luminescence, 90 min. Potency, µM (doses to about 76.9 µM), usual class: activators. hit rate 4% among 2,300. AID 720506; also: nearly all actives have a fitted effect of over 70% in size
Target sequence (P35462 whole entry, looked up): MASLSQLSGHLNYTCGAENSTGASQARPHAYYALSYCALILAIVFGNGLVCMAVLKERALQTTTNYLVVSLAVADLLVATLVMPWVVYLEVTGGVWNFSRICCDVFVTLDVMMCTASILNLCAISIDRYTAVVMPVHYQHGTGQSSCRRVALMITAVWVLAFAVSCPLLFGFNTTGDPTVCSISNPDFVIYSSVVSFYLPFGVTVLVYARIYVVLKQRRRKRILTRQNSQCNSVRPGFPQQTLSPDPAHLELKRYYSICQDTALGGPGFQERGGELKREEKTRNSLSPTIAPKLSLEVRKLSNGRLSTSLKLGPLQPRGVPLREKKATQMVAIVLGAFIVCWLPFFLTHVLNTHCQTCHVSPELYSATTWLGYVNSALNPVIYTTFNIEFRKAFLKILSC
D2 ag-3 = D2 receptor agonism, beta-arrestin counterscreen; shares compounds with D2 ag-1; Potency, µM (series often up to 76.9 µM), most hits filed as activators; AID 720507; hit rate 5.9% among 2,300; DiscoveRx PathHunter D2 beta-arrestin, luminescence, 90 min; response scale: percent relative to full dopamine signal; also: nearly all actives have a fitted effect of over 70% in size
Numbers stand for hits; . = inactive; ? = inconclusive; / = no result given. Unless noted, calls follow the shape of the dose curve; as a rule, active = well fitted activation curve with a large enough effect; inconclusive = small, poorly fitted or top-dose-only effect; inactive = flat fitted curve, though single readings scatter.

SMILES | D2 PAM-1 | D2 PAM-2 | D2 ag-1 | D2 antag | D2 ag-2 | D3 ag | D2 ag-3
O=C(NCCN1CCN(c2ccccc2)CC1)c1ccccc1F | . | . | 79 | 72 | ? | ? | .
O=C(O)c1ccccc1SC1CC(=O)N(c2cccc3ccccc23)C1=O (stereo not drawn) | . | . | 41 | . | . | . | .
Clc1cccc(CNCCCSc2nnnn2-c2ccccc2)c1 | / | . | / | / | / | / | /
CC(C)NC(=O)Cn1c(=O)nc(-c2ccccc2)c2ccccc21 | / | . | . | / | / | / | /
COc1ccc(C2=CC(=O)C[C@H](c3ccc(OC)c(OC)c3)C2)cc1 | . | . | . | . | . | . | .
Fc1ccc(CN2CCN(c3ncccn3)CC2)c(F)c1 | . | . | 94.9 | 79.5 | 59.8 | ? | 15.8µM
Cc1ccccc1[C@@H](NC(=O)OC(C)(C)C)C(=O)OC(C)(C)C | . | . | . | . | . | . | .
CCCNC(=O)C(CC)NC(=O)c1ccc(C#N)cc1 (stereo not drawn) | . | . | . | . | . | / | /
CCCNC(=O)C(Cc1ccc(I)cc1)NC(=O)c1ccc(C#N)cc1 (stereo not drawn) | . | . | . | . | . | . | .
Cc1ccc(S(=O)(=O)c2cn(C)c3cc(N4CCCC(C)C4)c(F)cc3c2=O)c(C)c1 (stereo not drawn) | / | . | . | / | / | / | /
O=C1CC(c2nc3ccccc3n2CCCOc2ccccc2)CN1c1ccc(F)cc1 (stereo not drawn) | / | . | . | / | / | / | /
O=C1C2CCCN2C(=O)N1CCN1CCN(c2ccccc2)CC1 (stereo not drawn) | . | . | 42 | 71 | . | . | .
c1ccc(CCN=C2CCCc3c2[nH]c2ccccc32)cc1 | . | . | 77 | 58 | . | ? | ?
COC(=O)C1CCN(CCCOc2ccc(CN3CCN(c4ccc([N+](=O)[O-])cc4)CC3)cc2)CC1 | . | . | 69 | 84 | 45 | ? | ?
O=C(OCCN1C(=O)c2cccc3c(N4CCOCC4)ccc(c23)C1=O)c1ccc(Cl)cc1 | . | . | 70.5 | . | . | . | .
Fc1ccc(-c2csc(N3CCOCC3)n2)cc1 | . | . | . | . | . | / | /
COc1cccc(OC)c1OCC(O)CN1CCN(c2ccccc2)CC1 (stereo not drawn) | . | . | 78 | 115 | ? | ? | ?
COc1ccccc1/C=C1\SC(=S)N(CCC(=O)Nc2cc(C)on2)C1=O | . | / | . | . | . | / | /
Cc1cc(Cl)ccc1Oc1ncc(CN2CCN(c3ccccc3)CC2)s1 | . | . | 65 | 84 | ? | ? | 32µM
Cc1ccc(/C([O-])=C(/C(=S)NCc2ccccc2)[n+]2ccccc2)cc1[N+](=O)[O-] | . | . | 31.3 | . | . | . | .
COc1ccc(COCC(O)CN2CCc3ccccc3C2)cc1OC (stereo not drawn) | . | / | / | / | . | / | /
CC(C)(C)NCC(O)COc1ccccc1C(C)(C)C (stereo not drawn) | . | . | . | . | . | / | /
Cc1cccc(N2CCN(C(=O)CCNS(=O)(=O)c3ccc4c(c3)oc(=O)n4C)CC2)c1C | . | . | 44.5 | . | . | . | .
COc1ccc(C2N(Cc3ccccc3)CCN2Cc2ccccc2)cc1[N+](=O)[O-] | . | . | . | . | . | . | .
Cc1nn(Cc2noc(C(=O)NC(C)c3ccccc3)n2)c(C)c1Br (stereo not drawn) | / | / | . | / | / | / | /
SMILES | D2 PAM-1 | D2 PAM-2 | D2 ag-1 | D2 antag | D2 ag-2 | D3 ag | D2 ag-3
CCOc1ccc(S(=O)(=O)Nc2cccc(OC)c2)c2cccnc12 | / | . | . | / | / | / | /
COC(=O)c1cc(CN2CCN(c3ccccc3)CC2)ccc1O | . | . | . | . | . | . | .
C/C(=N\NC(=O)c1nnn(-c2nonc2N)c1-c1ccc2c(c1)OCO2)c1ccccc1 | . | . | . | . | . | . | .
CC1(C)C(C=C(Cl)Cl)C1C(=O)N1CCN(Cc2ccccc2)CC1 (stereo not drawn) | ? | . | 70 | 78 | ? | ? | 18µM
Cc1cccc(Cc2c(C)nc3nc(SCC(=O)NCc4ccccc4)nn3c2C)c1 | / | . | . | / | / | / | /
O=[N+]([O-])c1cc(/C=N/N/C(=N/c2ccccn2)c2ccccn2)ccc1O | . | . | . | . | . | . | .
Cc1cc(=O)oc2cc(OCC(O)CN3CCN(c4ccccc4)CC3)ccc12 (stereo not drawn) | . | . | 90 | 72 | 52 | . | ?
C[C@@H]1O[C@@H](O[C@H]2[C@H](O)[C@@H](O)[C@H](Oc3c(-c4ccc(O)c(O)c4)oc4cc(O)cc(O)c4c3=O)O[C@@H]2CO)[C@H](O)[C@H](O)[C@H]1O | . | . | . | . | . | . | .
CC1(C)C2([N+](=O)[O-])CN3CC1([N+](=O)[O-])CN(C2)C3c1ccc(O)c(O)c1 (stereo not drawn) | . | . | . | . | . | . | .
Cc1cc(C)n2nc(-c3ccc(F)cc3)nc2n1 | . | / | / | / | . | . | .
Cc1cc(O)ccc1C1(c2ccc(O)cc2C)OC(=O)c2ccccc21 | . | . | . | . | . | / | /
O=S(=O)(Nc1ccc(-c2cn3ccccc3n2)cc1)c1ccccc1 | . | . | . | 40 | . | . | .
O=[N+]([O-])c1ccc(C(O)CN2CCN(c3ccccc3)CC2)cc1 (stereo not drawn) | . | . | 59.7 | 46.4 | ? | ? | ?
Cc1ccc2[nH]c(=O)c(CN(C(=O)c3cccc([N+](=O)[O-])c3)C(C)C)cc2c1 | . | . | 50 | . | . | . | .
CCOCCCn1c(SCC(=O)Nc2ccccc2CC)nc2ccccc2c1=O | / | . | / | / | / | / | /
CCCCC1CCC(C(=O)N2CC(=O)Nc3ccc(Br)cc3C2c2ccc(F)cc2)CC1 (stereo not drawn) | / | . | . | / | / | / | /
CCOC(=O)CCc1c(C(=O)OCC)[nH]c(CC)c1C(=O)OCc1ccccc1 | . | . | . | . | . | . | .
COc1ccc(OCc2ccc(-c3nc(C#N)c(NCc4cccnc4)o3)o2)cc1 | / | . | . | / | / | / | /
CCN1CC2=C(OC(N)=C(C#N)C2c2cccs2)/C(=C/c2cccs2)C1 (stereo not drawn) | . | / | / | / | . | . | .
Clc1ccc(CN2CCN(c3ncccn3)CC2)cc1Cl | . | . | 79.7 | 77.0 | 65.1 | ? | 14.1µM
Cc1ccc2c(c1)C(=O)OC(C(=O)Nc1ccc(C(=O)O)cc1)C2 (stereo not drawn) | / | . | . | / | / | / | /
CCc1ccc(NC(=O)C(CC)n2c(=O)c(C(F)(F)F)nc3ccccc32)cc1 (stereo not drawn) | / | . | . | / | / | / | /
CCOC(=O)[C@H]1[C@H]2COc3ccc(Cl)cc3[C@@H]2N2C(=O)CN(C)C(=O)[C@@]12C | . | . | . | . | . | . | .
Cc1cc(NC(=O)CSc2nnc(-c3cccnc3)n2Cc2ccccc2)no1 | . | . | . | . | . | / | /
CCCSCCCNC(=O)Cn1nc(CC)n2c(cc3c(OC)cccc32)c1=O | . | . | 40 | . | . | . | .
Cc1cccc(NC(=O)c2nc[nH]c2C(=O)N[C@@H](C)c2ccccc2)c1 | . | . | . | . | . | . | .
c1ccc(CN2CCN(c3nc(-c4ccccc4)nc(-n4ccnc4)n3)CC2)cc1 | . | . | . | . | . | / | /
CCOC(=O)/C=C/[C@H]1CC(c2ccccc2)(c2ccccc2)CO1 | . | . | . | . | . | . | .
COc1ccc(NC(=O)COc2coc(CN3CCN(c4ccccc4)CC3)cc2=O)cc1 | . | . | 50 | . | . | . | .
